Bioassay records as filed in PubChem BioAssay.
HT1080-NT tox: qHTS for induction of synthetic lethality in tumor cells producing 2HG: qHTS for the HT-1080-NT fibrosarcoma cell line | HT-1080-NT fibrosarcoma viability, CellTiter-Glo ATP luminescence, 48 h | Potency, µM (doses to about 46.1 µM), without a hit: top-dose activity, negative = less viability, usual class: cytotoxic | 360,000 compounds, 1.6% hits | AID 686970, 2013;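 also: NT is the 2HG producing partner of a matched IDH1 knockdown line; potency is read from the fitted curve at half-maximal effect; 0% = DMSO-treated cells and -100% = media-only wells without cells; nearly all actives have a fitted effect of over 55% in size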
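Read-out is CellTiter-Glo luminescence after 10 minutes at room temperature, following 48 hours' compound treatment of HT-1080-NT cells (750 cells/well, RPMI, 5% FBS, 37 degrees C).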
DT40 TDP1 no CPT: qHTS for Inhibitors of human tyrosyl-DNA phosphodiesterase 1 (TDP1): qHTS in cells in absence of CPT | 420,000 compounds, 15% hits | Potency, µM (doses to about 46.2 µM), inactives show at the top dose activity change, negative = growth inhibition, usual class: inhibitors | AID 686978, 2013 | DT40 Tdp1-/- hTDP1 cells, no CPT, ATP luminescence, 48 h; also: potency is read from the fitted curve at half-maximal effect; nearly all actives have a fitted effect of over 55% in size
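Chicken DT40 Tdp1-/- cells stably complemented with human TDP1 were seeded at 400 cells/well with DMSO in place of 20 nM camptothecin. After compound pinning, cells grew at least 48 hr at 37 °C; viability read by CellTiter-Glo luminescence.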
IL-1B inflam inh: qHTS for Inhibitors of Inflammasome Signaling: IL-1-beta AlphaLISA Primary Screen. THP-1 LPS/ATP IL-1B secretion, AlphaLISA, 16 h; active compounds read low. activity change, % at 57.5 µM. 360,000 compounds, 4.7% hits. AID 743279, 2014; in the data active = activity change below about -50%; inconclusive = mostly about -30% to -49%
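THP-1 cells pretreated 1 hr with compounds (up to 57.5 uM final), then stimulated with LPS (250 ng/mL final) plus ATP (1.25 mM final); secreted IL-1B measured by AlphaLISA after 16 hr, decreased signal indicating inhibition.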
ALOX12 inh: Primary qHTS assay for inhibitors of human arachidonate 12S-lipoxygenase (ALOX12): Round 2 | Polyunsaturated fatty acid lipoxygenase ALOX12 (Homo sapiens), P18054 | purified 12hLO, xylenol orange hydroperoxide absorbance | Potency, µM (highest dose often 108 µM), for inactives: at the highest dose activity change, negative = inhibition, hits mostly inhibitors | 580,000 compounds, 1.1% hits | AID 1671190, 2021; also: potency is read from the fitted curve at half-maximal effect
Target sequence (P18054 whole entry, looked up): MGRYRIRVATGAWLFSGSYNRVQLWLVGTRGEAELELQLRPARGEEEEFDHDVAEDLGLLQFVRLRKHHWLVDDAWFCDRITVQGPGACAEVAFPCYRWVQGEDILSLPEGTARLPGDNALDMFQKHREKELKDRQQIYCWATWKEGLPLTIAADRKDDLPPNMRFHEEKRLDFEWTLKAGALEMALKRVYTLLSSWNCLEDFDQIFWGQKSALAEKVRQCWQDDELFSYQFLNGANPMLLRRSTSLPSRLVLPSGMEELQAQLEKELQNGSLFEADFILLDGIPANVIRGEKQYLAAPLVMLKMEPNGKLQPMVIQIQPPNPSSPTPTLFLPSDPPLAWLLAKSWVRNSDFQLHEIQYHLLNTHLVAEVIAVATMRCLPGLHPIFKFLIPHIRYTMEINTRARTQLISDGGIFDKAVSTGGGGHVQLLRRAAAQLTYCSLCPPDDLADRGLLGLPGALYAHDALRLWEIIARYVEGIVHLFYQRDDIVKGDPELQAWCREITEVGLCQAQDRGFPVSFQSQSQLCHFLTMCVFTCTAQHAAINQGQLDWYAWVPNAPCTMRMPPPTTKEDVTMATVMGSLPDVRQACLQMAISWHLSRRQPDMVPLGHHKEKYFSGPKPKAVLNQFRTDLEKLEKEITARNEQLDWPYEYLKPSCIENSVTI
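Purified human 12hLO at 150 nM in 25 mM Hepes, 0.01% Triton X-100, pH 7.0, preincubated 15 min at room temperature with compound. Reaction started with 40 uM arachidonic acid, 30 min at room temperature. Hydroperoxide measured by Fe-xylenol orange, 573/405 nm absorbance ratio.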
HT1080 IDH1KD tx: qHTS for induction of synthetic lethality in tumor cells producing 2HG: qHTS for the HT-1080-IDH1KD cell line. HT-1080 IDH1 knockdown viability, ATP luminescence, 48 h. Potency, µM (titrated, usually from 46.1 µM), for inactives: top-dose activity, negative = toxicity, hits mostly cytotoxic. 360,000 compounds, 2% hits. AID 686971, 2013;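 also: potency is read from the fitted curve at half-maximal effect; 0% = DMSO wells and -100% = cell-free medium wells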
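Luminescent ATP read-out (CellTiter-Glo, 10 min at room temperature) after 48 h compound exposure at 37 °C gave viability of IDH1-knockdown HT-1080 cells. Activity was normalised to DMSO and cell-free wells, then fitted as concentration-response curves.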
DT40 TDP1 CPT: qHTS for Inhibitors of human tyrosyl-DNA phosphodiesterase 1 (TDP1): qHTS in cells in presence of CPT | chicken DT40 Tdp1-/-;hTDP1 cells + 20 nM CPT, ATP luminescence, 48 h | Potency, µM (doses to about 46.2 µM), for the others: top-dose activity change, negative = growth inhibition, actives largely listed as inhibitors | 420,000 compounds, 12% hits | AID 686979, 2013; also: potency is read from the fitted curve at half-maximal effect; nearly all actives have a fitted effect of over 55% in size
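Chicken DT40 Tdp1-/- cells stably complemented with human TDP1 were seeded at 400 cells/well in medium containing 20 nM camptothecin, exposed to pin-transferred compounds, and grown at 37 °C for at least 48 hr. Viability was read as ATP luminescence.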
* marks the source's active call; other numbers are inactive results; ? = inconclusive; · = no result shown; [ ] = another dose, or the depositor's remark. Shown is part of a subset that was picked to be rich in hits. Unless noted, calls follow the shape of the dose curve; as a rule, active = well fitted curve in the direction sought with a large enough effect; inconclusive = small, poorly fitted or top-dose-only effect, or another doubt; inactive = no such curve, though single readings can be large; an effect the other way counts as inactive or inconclusive. Unless noted, % is scaled to controls: 0 for no effect and ±100 for the full control effect.

SMILES	HT1080-NT tox	DT40 TDP1 no CPT	IL-1B inflam inh	ALOX12 inh	HT1080 IDH1KD tx	DT40 TDP1 CPT
CCn1cc(C(=O)N2CCN(c3ccc(OC)cc3)CC2)c2cc(OC)c(OC)cc2c1=O	-0.4%	-12.1%	1.7	-1.8%	4.9%	10.2%
COc1ccc(OC)c2nc3c(C(=O)NCCN(C)C)cccc3nc12	?	2.59µM*	-100.4*	-6.3%	20.6µM*	1.64µM*
COc1cccc(N2C(C(C)=O)=NN(c3ccccc3)C2c2ccc(N3CCOCC3)cc2)c1 (configuration not stated)	-15.6%	16.4µM*	5.3	-8.5%	-11.4%	18.4µM*
Cc1nc(Nc2ccc(F)cc2)nc(Nc2ccc(F)cc2)c1[N+](=O)[O-]	?	?	18.3	-11.1%	?	?
Cc1ccccc1CN1CCc2nc(Nc3ccc4c(c3)OCCO4)ncc2C1	·	20.6µM*	·	-24.3%	·	23.1µM*
Cc1ccc([N+](=O)[O-])cc1NC(=O)Nc1cccc(F)c1	-5.5%	9.2µM*	-18.2	-5.8%	-11.8%	4.61µM*
CCOc1ccc(NC(=O)CSc2nnc(C)n2C2CC2)cc1S(=O)(=O)N1CCCC1	0.5%	2.7%	11.1	7.6%	-0.4%	-15.7%
O=C(NC1CCCC1)C1=Cc2cc(Br)ccc2OC=C1	·	·	·	27.0%	·	·
COC(=O)c1cc(NC(=O)c2cc3c(-c4ccccc4F)nn(C)c3s2)cc(C(=O)OC)c1	·	?	·	-25.9%	·	3.26µM*
O=C(NNc1nc(-c2ccccc2)cs1)c1ccc(F)cc1	?	0.8%	-13.4	-6.1%	9.2%	5.3%
Cc1c(C(=O)N2CCC(C)CC2)c(S(=O)(=O)Nc2ccc(OC(F)(F)F)cc2)c(C)n1C	·	16.4µM*	·	-21.4%	·	?
CCOc1ccc(NC(=O)c2c(NCc3cccnc3)sc3c2CCC(C)C3)cc1 (configuration not stated)	·	14.6µM*	·	39.8µM*	·	14.6µM*
COc1ccc(NC(=O)C2=CC(c3ccc(OC)cc3)=NS(=O)(=O)N2C)cc1	-3.0%	20.6µM*	-6.7	32.9%	8.9%	?
Oc1cccc(NC(=S)Nc2ccc(SC(F)F)cc2)c1	-21.5%	?	-58.3*	?	-29.0%	4.3%
COC(=O)c1cc(C(=O)N2CCN(c3cccc(C)c3C)CC2)cc([N+](=O)[O-])c1	1.84µM*	2.59µM*	31.0	1.5%	2.31µM*	5.8µM*
CCOC(=O)c1ccc(NC(=O)C(=O)NCC2(c3ccc(OC)cc3)CCOCC2)cc1	-0.6%	14.6µM*	-23.7	0.0%	0.1%	?
CCCCCCCCCCCC(=O)N/N=C/c1ccc(C(C)(C)C)cc1	·	·	·	-0.7%	·	·
CCCCCCNC(=O)c1cccc2ncccc12	·	·	·	-34.2%	·	·
CC(=O)c1ccn(S(=O)(=O)c2ccc(Cl)cc2)c1	-3.8%	-13.9%	-10.7	-18.9%	-0.3%	-10.6%
O=C(OCCc1ccccc1)c1cccc([N+](=O)[O-])c1	·	·	·	45.2%	·	·
CCOC(=O)c1sc(Nc2ccccc2C)nc1C	·	·	·	39.4%	·	·
COc1ccccc1-c1noc(-c2ccc(N3CCC(C)CC3)c([N+](=O)[O-])c2)n1	·	13µM*	·	-3.9%	·	?
O=C(Nc1ccccc1F)c1ccc(-c2ccccc2)cc1	·	·	·	-9.8%	·	·
COc1cc(CNS(=O)(=O)c2ccc3c(c2)CC(C)N3C(C)=O)cc(OC)c1OC (configuration not stated)	6.2%	?	35.4	3.3%	-12.1%	10.3µM*
Cc1ccc2c(CSc3nc(N)cc(N)n3)cc(=O)oc2c1C	·	·	·	-18.2%	·	·
SMILES	HT1080-NT tox	DT40 TDP1 no CPT	IL-1B inflam inh	ALOX12 inh	HT1080 IDH1KD tx	DT40 TDP1 CPT
COc1cccc(C2C(C#N)=C(N)Oc3cc(N)ccc32)c1OC (configuration not stated)	9.8%	4.3%	-4.6	17.0%	7.0%	-0.7%
Cc1c(C(=O)N2CC[C@@H]3[C@@H](CCC(=O)N3CCN)C2)[nH]c2ccccc12	·	·	·	-3.0%	·	·
CCN(C(=O)CSc1nc2ccccc2n1Cc1ccc(C(=O)OC)cc1)c1ccccc1	·	13µM*	·	-10.1%	·	20.6µM*
COCC1CN(C(C)=O)CC12CCN(Cc1ccc(F)cc1)CC2 (configuration not stated)	·	·	·	9.4%	·	·
CCOc1ccc(-n2c(=O)c3sc4ccccc4c3n(Cc3ccc(F)cc3)c2=O)cc1	·	?	·	-24.6%	·	-4.9%
COc1ccc(-c2ccc(C(=O)NC3CCCCC3)c3occc23)c(C)c1	?	18.4µM*	-27.9	-5.6%	?	20.6µM*
COc1ccc(C(=O)N/N=C/c2ccccn2)cc1OC	-14.8%	?	-4.6	0.1%	-29.4%	?
COCc1nc(C2CCCN(C(=O)COc3ccc(F)cc3)C2)no1 (configuration not stated)	·	·	·	21.3%	·	·
CCCn1c(C(O)c2cc(OC)c(OC)c(OC)c2)nc2ccccc21 (configuration not stated)	-0.4%	20.6µM*	45.3	1.4%	0.5%	?
CCOc1ccc2[nH]c3c(NCCOC)ncnc3c2c1	0.5%	-24.3%	0.9	-14.7%	-1.1%	?
O=C(c1cocn1)N1C[C@@H](COc2ccncc2)[C@H](c2ccccn2)C1	·	·	·	65.9%	·	·
COc1ccc(S(=O)(=O)Nc2cccc(-c3ccc(N4CCCCCC4)nn3)c2)cc1	·	?	·	-16.6%	·	16.4µM*
COc1ccc(-c2csc(NC(=O)CN3CCN(c4cccc(C(F)(F)F)c4)CC3)n2)cc1	·	·	·	13.8%	·	·
Clc1cc(Cl)cc(NC2CNC2)c1	·	·	·	-2.1%[12.5 µM]	·	·
